According to PubChem BioAssay (NCI):
The panel holds about 83,000 compounds, 20% with a hit somewhere; the sample as a whole holds those more often.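 Single-concentration screen, 48 h exposure, 96-well plates. Endpoint: percent growth. Below 10 = active.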 Calls of active or inactive are those of the source.

Each molecule was assayed on NCI-H322M lung (assay: NCI-60 one-dose screen, 48 h (100 = growth as untreated, 0 = no growth, -100 = all killed)). Conditions: 10 µM unless noted.
With `O=C1NC(=S)S/C1=C\N1N=C(c2ccc(Cl)cc2)CC1c1ccc(F)cc1` (configuration not stated) the growth was 99.1% (inactive). In the case of `Cc1nc2ccc(C(=O)NCc3cc(C(=O)O)c(C)o3)cc2nc1C`, the growth is reported as 96.9% (inactive). In the case of `N=C(N)c1ccc(-c2ccc(-c3ccc(Cl)cn3)s2)cc1`, the growth is reported as 4.72% (active).

These molecules were tested on HOP-62 NSCLC in the same assay as above. Conditions: 10 µM unless noted.
For `NC(=S)N/N=C/C(=O)O`, the growth was 85.9% (inactive). `CS(=O)(=O)c1ccc(-c2[nH]c3ccc(F)cc3c2/C=N/NC(N)=S)cc1` was tested, and the growth was 34.2% (inactive). For `O=[N+]([O-])c1ccc(-c2cc3c(Nc4ccc(Cl)c(C(F)(F)F)c4)ncnc3s2)cc1`, the growth was 20.8% (inactive). `COC(=O)c1ccc(CSc2nnc(-c3ccncc3)o2)cc1` was tested, and the growth was 92.4% (inactive). `NS(=O)(=O)Oc1ccc(NC(=O)C23CC4CC(CC(C4)C2)C3)cc1Cl` was tested, and the growth was 92.1% (inactive). With `O=C1N(c2ccccc2)C(=S)N[C@]12[C@H](c1ccccc1)C1CCCN1[C@]21C(=O)NC2C=CC(Cl)=C[C@H]21` (some centres not stated) the growth was 91.5% (inactive). For `COc1ccc(-c2nc3ncccn3c2/C=C/C(=O)c2cc(OC)c(OC)c(OC)c2)cc1`, the growth was -12.4% (active). For `N#C/C(=C\c1ccc(Br)cc1)n1nnc2cc(Cl)c(Cl)cc21`, the growth was 53.1% (inactive). `O=S(=O)(Cc1ccccc1)c1nc2ccccc2s1` was tested, and the growth was 105% (inactive). In the case of `COc1ccc(-c2nnc(-c3ccc4c(c3)nc(-c3ccccc3)n4C3CCCCC3)o2)cc1`, the growth is reported as 50.5% (inactive). In the case of `CN1CCC(=C2c3ccccc3C=Cc3ccccc32)CC1`, the growth is reported as 83.4% (inactive). With `CNC(=O)NCC1OC(n2cnc3c(NC(=O)Nc4ccccc4)ncnc32)C2OC(C)(C)OC12` (configuration not stated) the growth was 99.3% (inactive). In the case of `COc1ccc(-c2cncnc2N)cc1OC`, the growth is reported as -100% (active). With `O=[N+]([O-])c1ccccc1C(O)Cc1ccc2ccccc2n1` (configuration not stated) the growth was 88% (inactive). With `CCn1c(Sc2nnc(NC(C)=O)s2)nc2c1c(=O)n(C)c(=O)n2C` the growth was 99.4% (inactive). In the case of `CN1C(=O)CCC(N2C(=O)c3cccc(NCCOCCOCCNC(=O)c4cc5c(o4)C(=O)c4ccccc4C5=O)c3C2=O)C1=O` (configuration not stated), the growth is reported as -59.1% (active). In the case of `CC/C=C/[C@@H]1C=C[C@@H]2CCC[C@H]2[C@@H]1CC[C@H](O)[C@H](C)N`, the growth is reported as -89.7% (active). In the case of `Cc1ccc2c(n1)C(=O)C(Oc1ccc(F)cc1)=CC2=O`, the growth is reported as 125% (inactive). `C/C(=N\NC(=O)Cn1c(-c2ccc(S(C)(=O)=O)cc2)nc2cc(Cl)ccc21)c1ccc(Cl)cc1` was tested, and the growth was 80.9% (inactive). With `Nc1ccn(C2OC(F)(CO)C(O)C2F)c(=O)n1` (configuration not stated) the growth was 17.3% (inactive). `Cc1ccc(Nc2ccc(Nc3ccc(C)cc3S(=O)(=O)O)c3c2C(=O)c2ccccc2C3=O)c(S(=O)(=O)O)c1` was tested, and the growth was 107% (inactive). `Cc1ccc(NSc2ccccc2[N+](=O)[O-])cc1` was tested, and the growth was 24.8% (inactive). `Cc1cc(Cl)nc(N(CCCNc2ccnc3cc(Cl)ccc23)Cc2ccccn2)n1` was tested, and the growth was 64% (inactive). `O=C1NN(C(=O)c2ccc(O)cc2)C(c2ccccc2)=N/C1=C\c1cn(-c2ccccc2)nc1-c1ccccc1` was tested, and the growth was 92% (inactive). For `N#Cc1c(NC(=O)c2cccc(C(F)(F)F)c2)sc2c1CCC(=O)C2`, the growth was 4.66% (active). In the case of `CCN(CC)N=Nc1nn(C(=O)Nc2ccc(Cc3ccccc3)cc2)c2ccc(Cl)cc12`, the growth is reported as 86.9% (inactive). With `Cc1ccc(C)c2c1C(=O)OC2=O` the growth was 92.1% (inactive). With `C=C(C)[C@@H]1CC[C@]2(CNCCO)CC[C@]3(C)[C@H](CC[C@@H]4[C@@]5(C)CCC(N)[C@@](C)(CO)[C@@H]5CC[C@]43C)[C@@H]12` (some centres not stated) the growth was -53.7% (active). With `C=CC(=O)Nc1cccc(C)c1Nc1cc(-c2cccnc2Cc2c(C)c(OC)cc(OC)c2C)ncn1` the growth was -38% (active). With `O=C(CC12CC3CC(CC(C3)C1)C2)NCCOCCOCCOCCNC(=O)c1cc2c(o1)C(=O)c1ccccc1C2=O` the growth was -49.7% (active). For `COc1cc(-c2ccc(N=Nc3c(O)c(C(=O)Nc4ccccc4OC)cc4ccccc34)c(OC)c2)ccc1N=Nc1c(O)c(C(=O)Nc2ccccc2OC)cc2ccccc12`, the growth was 80.6% (inactive). In the case of `C=CCOc1cccc(/C=C2\SC(=Nc3ccc(O)cc3)NC2=O)c1`, the growth is reported as 25.6% (inactive). For `CC(C)CCC[C@@H](C)[C@H]1CCC2C3=CCn4c(=O)ccc(=O)n4C3CC[C@@]21C` (some centres not stated), the growth was -93.3% (active). For `COc1ccccc1C(=O)NC(=S)Nc1ccc(-c2nc3ccccc3[nH]2)cc1`, the growth was 46.2% (inactive). With `COC(=O)[C@]12CC[C@@H](C)[C@H](C)[C@@H]1C1=CC[C@@H]3[C@@]4(C)C(C=O)=C[C@@](C)(CO)C4=CC[C@@]3(C)[C@]1(C)CC2` the growth was 83.8% (inactive). For `O=C(NCCOCCOCCNc1cccc2c1C(=O)N(C1CCCNC1=O)C2=O)c1cc2c(o1)C(=O)c1ccccc1C2=O` (configuration not stated), the growth was -65.2% (active). For `O=C1NC(=S)S/C1=C\N1N=C(c2ccc(Cl)cc2)CC1c1ccc(F)cc1` (configuration not stated), the growth was 103% (inactive). `Cc1nc2ccc(C(=O)NCc3cc(C(=O)O)c(C)o3)cc2nc1C` was tested, and the growth was 77% (inactive). In the case of `N=C(N)c1ccc(-c2ccc(-c3ccc(Cl)cn3)s2)cc1`, the growth is reported as 56.3% (inactive).
